The values that follow come from PubChem BioAssay.

The nature of assay [1]: P. berghei load reduction in hepatocytes – cell-based, HepG2, luciferase luminescence, HepG2 viability, primary screen (AID 624349; in the data active = parasite load remaining mostly below about 12%, no sharp cut-off; inactive = mostly above about 10%;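 note: 100% = mean of DMSO negative control wells on the same plate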). The settings on record: P. berghei liver stage in HepG2, luciferase luminescence, concentration not given here; parasite load remaining: stronger effect = lower value; viability: measured here: HepG2 viability without parasites.
The nature of assay [2]: Wnt pathway potentiators raising nuclear beta-catenin – imaging, WNT3A-conditioned medium, mouse C2C12, NPC library, primary screen (AID 1117326; in the data active = nuclear beta-catenin stimulation mostly above about 4.2%, no sharp cut-off; inactive = mostly below about 10%). Particulars: stronger effect = higher value.
The nature of assay [3]: stimulators of insulin release from INS-1E, primary screen, cell-based, 5 mM glucose, NPC library (AID 1117329;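 active = compound raises insulin release from rat beta cells at 5 mM glucose, no numeric limit stated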). Particulars: rat INS-1E insulin secretion, at 10 µM, stronger effect = higher value.
Assay [4] is described as follows: growth inhibition of GSK3B-pretreated HCT116 cells – cell-based, CellTiter-Glo, 0.2 to 20 µM (AID 1117336;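 active = compounds lowering colon cancer cell viability after pretreatment blocking the GSK3B kinase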). The settings on record: HCT116 viability after GSK3B inhibitor, at 20 µM, stronger effect = higher value.
Assay [5] is described as follows: inhibition of endothelial tube formation, primary screen, imaging, VEGF stimulated, CD31 staining, tube area, NPC library (AID 1117340;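 active = compound that reduces growth-factor-driven endothelial tube area in a mixed cell culture, no cutoff stated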). Particulars: VEGF-stimulated ADSC/ECFC co-culture, at 10 µM, stronger effect = higher value.
A short description of assay [6]: GLP1 release stimulators, primary, NCI-H716, NPC library (AID 1117341;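 active = compound raises GLP1 secretion from the human gut endocrine cells, with no numeric limit stated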). Particulars: NCI-H716 cells, at 10 µM, stronger effect = higher value.
Assay [7] in a line: HCT116 colon cancer cell growth inhibition, primary screen, CellTiter-Glo luminescence, NPC library (AID 1117342;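 active = compounds that lower survival of HCT116 colon cancer cells in the luminescence readout, no numeric limit stated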). The settings on record: at 20 µM (top of the series). Background: Cellular ATP, detected with luciferase, serves as a proxy for viable cell number.
A short description of assay [8]: reduced SW480 viability measured with CellTiter-Glo, NPC library, primary (AID 1117343;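 active = compounds that lower viability of the colon cancer cells in the luminescence readout, with no numeric limit stated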). The settings on record: CellTiter-Glo luminescence; at 20 µM (top of the series).
Assay [9] can be described thus: NPC library primary testing for decreased DLD-1 cell viability via CellTiter-Glo (AID 1117346;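 active = compounds that lower survival of DLD-1 colon cancer cells in the luminescence readout, no cutoff given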). The settings on record: DLD-1 viability, CellTiter-Glo luminescence; at 20 µM (top of the series).
Assay [10] is described as follows: viability loss with induced miR-34 in A549 – imaging, A549 dox-inducible miR-34, nuclei and caspase counts, primary screen (AID 1347080;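 active = compounds whose cell count with miR-34 switched on is under 0.7 times the count with it off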). The settings on record: A549 miR-34 inducible, Hoechst nuclei count, 48 h.
A short description of assay [11]: galactose survival enhancers in mitochondrial complex I cybrids – cell-based, galactose medium, ATP luminescence, primary screen (AID 1645843).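 Note: positive z means more ATP and so rescue of galactose-driven cybrid death.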 The settings on record: complex I mutant cybrid cells, 72 h, stronger effect = higher value.
Assay [12] is described as follows: yeast 75Q aggregation reduction – 75Q-TubU reporter (AID 1593). The settings on record: Yeast 75Q polyglutamine aggregation reporter.
The nature of assay [13]: blockers of cytochrome c efflux from mitochondria – biochemical, purified mitochondria (AID 1603).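 Note: mouse liver mitochondria challenged with calcium chloride; signal normalized to the plate average as 100%.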 Particulars: stronger effect = lower value.
A short description of assay [14]: polyglutamine aggregate formation blockers (AID 1604). The settings on record: polyglutamine-induced protein aggregation inhibition assay; stronger effect = higher value; tested at 2.5 µM.
Assay [15] can be described thus: EMT-state selective cytotoxicity in co-culture – imaging, PC-3E GFP, TEM4-18 mCherry, primary screen (AID 1345086;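 active = compounds killing one labelled cell type while sparing the other, by normalised counts and ratio limits, not self-fluorescent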;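 for all read-outs here: cells exposed to compound for 72 h before imaging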;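 for red/green cell ratio (normalised): normalised mesenchymal count divided by normalised epithelial count so high means epithelial killing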). The settings on record: PC-3E GFP / TEM4-18 mCherry co-culture, imaging cell counts, at 1 µM; for red/green cell ratio (normalised): actives lie on both sides.
Assay [16] has as its system Aerobactin synthetase IucA (Klebsiella pneumoniae hvKP1). Kind of assay: IucA enzyme inhibition, primary screen, biochemical, Spectrum library (AID 1346200; call rule not given here;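 note: 100% = wells without compound and 0% = wells lacking enzyme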). Particulars: malachite green pyrophosphate, A620, at 8 µM, stronger effect = lower value.
For assay [17], the target named is NAD(+) hydrolase SARM1 (Homo sapiens) (UniProt Q6SZW1). In words: blocking NAD cleavage by SARM1 SAM-TIR – cell lysate, NAD-Glo luminescence (AID 1508614;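 active = compound whose remaining NAD level is above about 45 nM, limit read from the data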;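 note: higher remaining NAD means stronger inhibition of SARM1 NADase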). Particulars: SAM-TIR HEK293T lysate NADase, at 1 µM, stronger effect = higher value.
Sequence of NAD(+) hydrolase SARM1 (Homo sapiens) (Q6SZW1 whole entry, looked up, the tested form may be a part): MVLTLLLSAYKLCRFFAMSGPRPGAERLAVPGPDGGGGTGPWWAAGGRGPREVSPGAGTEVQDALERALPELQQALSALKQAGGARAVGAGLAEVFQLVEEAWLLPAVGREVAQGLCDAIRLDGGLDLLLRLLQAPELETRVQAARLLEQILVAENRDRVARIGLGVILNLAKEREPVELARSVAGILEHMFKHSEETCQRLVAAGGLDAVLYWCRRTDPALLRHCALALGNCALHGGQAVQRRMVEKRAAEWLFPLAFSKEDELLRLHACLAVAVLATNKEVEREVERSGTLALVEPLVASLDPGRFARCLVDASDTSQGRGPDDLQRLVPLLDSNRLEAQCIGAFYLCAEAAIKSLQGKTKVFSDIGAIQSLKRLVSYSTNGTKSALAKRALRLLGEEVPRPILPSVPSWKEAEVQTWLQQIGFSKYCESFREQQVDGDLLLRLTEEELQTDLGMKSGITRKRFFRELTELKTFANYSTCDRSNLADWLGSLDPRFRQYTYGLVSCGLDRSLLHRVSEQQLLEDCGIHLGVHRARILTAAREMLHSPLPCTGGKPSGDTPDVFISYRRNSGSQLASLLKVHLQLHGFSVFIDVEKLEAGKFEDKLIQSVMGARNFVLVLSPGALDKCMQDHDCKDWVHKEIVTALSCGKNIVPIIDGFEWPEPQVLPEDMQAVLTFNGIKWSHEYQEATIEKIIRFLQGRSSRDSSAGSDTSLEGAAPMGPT
Assay [18] addresses Mitogen-activated protein kinase 7 (Homo sapiens) (UniProt Q13164). Kind of assay: Gal4-ERK5 driven luciferase induction – cell-based, HTS, primary screen (AID 1508626;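 active = luciferase signal above three times the same-plate solvent-only control wells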;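 note: luciferase driven by Gal4-ERK5 fusion binding five Gal4 sites before minimal TATA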). The settings on record: HeLa Gal4-ERK5 transactivation, 18 h, at 5 µM, stronger effect = higher value.
The nature of assay [19]: MELAS cybrid and Rieske KO viability enhancers – cell-based, MELAS cybrids, Rieske KO mouse fibroblasts, CellTiter-Glo, primary screen (AID 1508586;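 active = mean z-score across replicates of 1.96 or higher in either the MELAS or the Rieske mutant cell line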;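 note: z relative to plate mean and SD of compound and empty wells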). Particulars: low glucose.
Where [20] appears, read: measured here: relative caspase fold change +Dox/-Dox.
The mark [21] stands for this setting: measured here: total cells with miR-34 induction, stronger effect = lower value.
The mark [22] stands for this setting: measured here: total cells without miR-34 induction.
[23] abbreviates: measured here: epithelial PC-3E GFP cell survival.
Setting [24] is: measured here: mesenchymal TEM4-18 mCherry cell survival.

Structures are written as SMILES. “And” between values parts separate entries of the source, which are not always exact repeats. Identical values can stand only once. The source made the active and inactive calls.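 Rule for the calls, unless noted: active = z-score of at least 1.8 in each of two replicates, scored against plate mean and spread of sample wells; inactive = the rest.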

Sequence of Mitogen-activated protein kinase 7 (Homo sapiens) (Q13164 whole entry, looked up, the tested form may be a part): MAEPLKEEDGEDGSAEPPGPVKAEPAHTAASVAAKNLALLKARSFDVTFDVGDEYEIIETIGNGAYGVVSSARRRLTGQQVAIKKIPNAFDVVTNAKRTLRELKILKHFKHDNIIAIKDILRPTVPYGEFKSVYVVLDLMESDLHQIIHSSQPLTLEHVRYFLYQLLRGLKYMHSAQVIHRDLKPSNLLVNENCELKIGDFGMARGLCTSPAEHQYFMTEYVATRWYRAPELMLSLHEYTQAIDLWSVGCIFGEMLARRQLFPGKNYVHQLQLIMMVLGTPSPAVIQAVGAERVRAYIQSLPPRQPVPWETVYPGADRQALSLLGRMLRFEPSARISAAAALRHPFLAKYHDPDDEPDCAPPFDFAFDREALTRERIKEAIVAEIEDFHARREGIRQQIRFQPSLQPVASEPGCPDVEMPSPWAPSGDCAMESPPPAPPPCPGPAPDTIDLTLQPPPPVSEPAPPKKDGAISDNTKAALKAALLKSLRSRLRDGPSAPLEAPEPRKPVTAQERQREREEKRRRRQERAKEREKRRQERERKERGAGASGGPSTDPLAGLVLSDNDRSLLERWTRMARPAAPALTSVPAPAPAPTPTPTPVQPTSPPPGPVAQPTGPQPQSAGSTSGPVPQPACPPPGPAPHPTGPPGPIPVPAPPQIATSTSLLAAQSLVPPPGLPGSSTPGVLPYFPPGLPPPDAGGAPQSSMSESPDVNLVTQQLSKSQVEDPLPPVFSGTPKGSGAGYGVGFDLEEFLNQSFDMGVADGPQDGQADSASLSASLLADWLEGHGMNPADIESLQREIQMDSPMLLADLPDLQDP

For the compound `C[N+]1(CCC(C(N)=O)(c2ccccc2)c2ccccc2)CCCCC1`, the parasite load remaining in assay [1] is 104% (inactive). Besides, the viability in [1] is 70.3%. Further, the nuclear beta-catenin stimulation in [2] (at 10 µM) is 0.3% (inactive); in [2] (stimulation, at 2 µM), 0.3%. In [3], the insulin secretion stimulation is 0.55% (inactive). The viability decrease in [4] is 13.5% (inactive). Moreover, the tube area decrease in [5] was -8.4% (inactive). Further, in assay [6], the GLP1 secretion stimulation is 1.2% (inactive). The inhibition of viability in [7] is -21.6% (inactive). In addition, the viability decrease (inhibition) is -9.7% (inactive) in assay [8] and -24.2% (inactive) in [9]. Also, the fold change is 0.846 (inactive) in assay [10] (stronger effect = lower value) and 2.2 in assay [10] (setting [20]). The figures for the cell count in assay [10] (setting [21]) and in assay [10] (setting [22]) were 8180 and 9670, respectively. The z-score in assay [11] was 0.675 (inactive).
As to `COc1cc(N)c(Cl)cc1C(=O)NC1CN2CCC1CC2` (stereo not given), the parasite load remaining in assay [1] was 103% (inactive). In addition, the viability in assay [1] is 107%. The nuclear beta-catenin stimulation in assay [2] (at 10 µM) is -1.2% (inactive); in [2] (stimulation, at 2 µM) it was 0%. In assay [3], the insulin secretion stimulation is 3% (inactive). Also, the viability decrease in assay [4] is 0.8% (inactive). Also, the tube area decrease in [5] is -1.2% (inactive). In addition, the GLP1 secretion stimulation in [6] was 6.7% (inactive). Besides, the inhibition of viability in assay [7] was 15.8% (inactive). Also, the viability decrease (inhibition) in assay [8] is -5.8% (inactive); in assay [9], 1.7% (inactive). In addition, the fold change is 0.946 (inactive) in [10] (stronger effect = lower value); 0.971 (inactive) in assay [10] (stronger effect = lower value, cell number ratio, induced over uninduced); 1.7 and 0.526 in assay [10] (setting [20]). Also, the cell count in assay [10] (setting [21]) is 9370 and 10300; in [10] (setting [22]), 9910 and 10600. In [11], the z-score was 0.86 (inactive) and -0.355 (inactive).
In assay [12], `CCCC(C)C1(CC)C(=O)N=C(S)NC1=O` (stereo not given) yielded a score of 1.17. Further, in [13], the cytochrome c release ratio came out at 1.02. Further, in assay [14], the inhibition of aggregation stood at 30.6%. In addition, the parasite load remaining in assay [1] was 29.3% (inactive). Further, the viability in assay [1] was 123%. Also, the nuclear beta-catenin stimulation is 0.1% (inactive) in assay [2] (at 10 µM) and -0.3% in assay [2] (stimulation, at 2 µM). For the same compound, in assay [3], the insulin secretion stimulation is -0.2% (inactive). The viability decrease in [4] is -5.2% (inactive). The tube area decrease in assay [5] is -13.6% (inactive). Besides, the GLP1 secretion stimulation in [6] is 0.9% (inactive). Besides, the inhibition of viability in assay [7] is -4.4% (inactive). Besides, the figures for the viability decrease (inhibition) in assay [8] and in [9] were 95.4% (active) and 3.85% (inactive), respectively. Besides, in assay [15], the red/green cell ratio (normalised) was 1.19 (inactive). Also, the normalised cell number in assay [15] (setting [23]) came to 1.01; in [15] (setting [24]) it was 1.21. For the same compound, the activity remaining in assay [16] is 91.6% (inactive). The figures for the fold change in [10] (stronger effect = lower value) and in [10] (setting [20]) were 0.92 (inactive) and 4.02, respectively. Further, the figures for the cell count in [10] (setting [21]) and in [10] (setting [22]) were 10900 and 11900, respectively. Besides, the remaining NAD in assay [17] was 10 nM (inactive). In addition, in [18], the luciferase signal is 60 AU (inactive).
In the case of `CNCC(O)c1ccc(O)cc1` (stereo not given), in assay [1], the parasite load remaining is 81.5% (inactive) and 59.8% (inactive). The viability in assay [1] was 69.8% and 68.9%. In addition, the nuclear beta-catenin stimulation in assay [2] (at 10 µM) was -0.1% (inactive); in assay [2] (stimulation, at 2 µM), -2.7%. For the same compound, the insulin secretion stimulation in [3] was 0.25% (inactive). Further, the viability decrease in assay [4] is 14.7% (inactive). Further, in assay [5], the tube area decrease is -15.1% (inactive). Moreover, the GLP1 secretion stimulation in [6] is 0.1% (inactive). For the same compound, the inhibition of viability in assay [7] was -4% (inactive). Also, the viability decrease (inhibition) in assay [8] was -14.6% (inactive); in assay [9], -3.7% (inactive). The red/green cell ratio (normalised) in assay [15] is 1.1 (inactive). Further, the normalised cell number turned out to be 0.84 in assay [15] (setting [23]) and 0.92 in assay [15] (setting [24]). Also, the z-score was -0.35 (inactive) and -0.388 (inactive) and -0.264 (inactive) in [19] (MELAS cybrid survival, CellTiter-Glo 48 h, stronger effect = higher value); -0.247 and -0.0924 and -0.396 in [19] (Rieske KO mouse fibroblast survival, CellTiter-Glo 72 h); 0.82 (inactive) and 0.285 (inactive) in assay [11]. In addition, the remaining NAD in assay [17] is 10 nM (inactive).

In general, viability refers to a read-out of living cells in per cent, often relative to untreated cells.
